Measurements published in article PMC7862700, “An all-to-all approach to the identification of sequence-specific readers for epigenetic DNA modifications on cytosine”.

How the values were obtained:
Experiment in all cases: DAPPL (digital affinity profiling via proximity ligation, sequencing); 10 mM Tris-HCl pH 7.5, 50 mM NaCl, 1 mM DTT, 4% glycerol, room temperature, 30 min; GST-TFs on glutathione beads, 16-mer random dsDNA library, 0.1% formaldehyde crosslink after washing; high values mean tight binding
Conditions in all cases: protein: recombinant; tags: N-terminal GST; dsDNA, one strand shown
ELK1 = molecular target: T1, ELK1 (Homo sapiens, UniProt P19419 1-428)
T1 sequence: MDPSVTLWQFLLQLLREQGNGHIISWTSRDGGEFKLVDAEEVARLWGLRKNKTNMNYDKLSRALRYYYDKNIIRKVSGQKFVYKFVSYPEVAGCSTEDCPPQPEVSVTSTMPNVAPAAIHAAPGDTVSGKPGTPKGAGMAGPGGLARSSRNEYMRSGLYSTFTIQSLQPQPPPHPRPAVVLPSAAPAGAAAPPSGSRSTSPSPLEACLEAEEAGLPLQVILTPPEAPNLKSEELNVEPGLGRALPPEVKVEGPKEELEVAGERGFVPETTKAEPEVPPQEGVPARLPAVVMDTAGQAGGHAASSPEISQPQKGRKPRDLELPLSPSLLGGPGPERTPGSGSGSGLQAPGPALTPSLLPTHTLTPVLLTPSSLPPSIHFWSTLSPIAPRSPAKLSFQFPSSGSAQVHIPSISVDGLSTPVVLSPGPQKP
Method in brief: (§1)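 GST fusions of human transcription factors were expressed in yeast and captured with glutathione beads. Once given DNA barcodes and pooled alongside a tag-only sample, they were incubated for 30 min at room temperature with 200 nmole of a random double-stranded 16-mer DNA library in Tris/NaCl/DTT/glycerol buffer, then washed, crosslinked (0.1% formaldehyde), proximity-ligated, PCR-amplified and sequenced on an Illumina NextSeq500. The binding signal of each hexamer is its read frequency for a factor divided by its frequency for the tag-only sample.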

GABPA = molecular target: T2, GABPA (Homo sapiens, UniProt Q06546 1-454)
T2 sequence: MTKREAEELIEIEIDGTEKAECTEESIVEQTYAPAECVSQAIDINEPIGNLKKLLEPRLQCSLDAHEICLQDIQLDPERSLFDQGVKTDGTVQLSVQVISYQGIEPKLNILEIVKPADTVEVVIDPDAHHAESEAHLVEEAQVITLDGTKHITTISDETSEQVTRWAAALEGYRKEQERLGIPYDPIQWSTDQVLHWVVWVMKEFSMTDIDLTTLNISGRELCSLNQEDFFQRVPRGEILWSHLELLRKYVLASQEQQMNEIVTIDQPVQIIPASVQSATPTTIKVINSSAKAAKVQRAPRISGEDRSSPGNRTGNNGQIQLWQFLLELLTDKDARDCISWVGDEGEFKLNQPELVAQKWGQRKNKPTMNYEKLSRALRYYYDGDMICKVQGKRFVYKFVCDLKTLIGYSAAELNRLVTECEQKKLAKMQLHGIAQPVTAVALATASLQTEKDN
Method in brief: as §1

ERG = molecular target: T3, ERG (Homo sapiens, UniProt P11308 1-479)
T3 sequence: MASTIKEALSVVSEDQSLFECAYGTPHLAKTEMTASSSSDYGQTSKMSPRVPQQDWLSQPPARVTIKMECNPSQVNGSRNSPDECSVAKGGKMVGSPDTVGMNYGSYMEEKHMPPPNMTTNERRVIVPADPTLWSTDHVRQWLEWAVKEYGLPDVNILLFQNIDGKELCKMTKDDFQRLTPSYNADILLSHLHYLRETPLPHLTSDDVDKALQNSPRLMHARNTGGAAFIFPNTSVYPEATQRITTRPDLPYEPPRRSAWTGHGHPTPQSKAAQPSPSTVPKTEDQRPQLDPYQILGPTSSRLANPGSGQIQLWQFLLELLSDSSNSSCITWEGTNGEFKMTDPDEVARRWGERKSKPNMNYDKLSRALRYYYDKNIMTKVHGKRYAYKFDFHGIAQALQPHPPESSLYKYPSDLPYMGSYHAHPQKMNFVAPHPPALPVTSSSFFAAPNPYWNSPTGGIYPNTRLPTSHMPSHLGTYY
Method in brief: as §1

ELF1 = ELF1 (Homo sapiens, UniProt P32519 1-619)
Sequence of ELF1 (P32519 whole entry): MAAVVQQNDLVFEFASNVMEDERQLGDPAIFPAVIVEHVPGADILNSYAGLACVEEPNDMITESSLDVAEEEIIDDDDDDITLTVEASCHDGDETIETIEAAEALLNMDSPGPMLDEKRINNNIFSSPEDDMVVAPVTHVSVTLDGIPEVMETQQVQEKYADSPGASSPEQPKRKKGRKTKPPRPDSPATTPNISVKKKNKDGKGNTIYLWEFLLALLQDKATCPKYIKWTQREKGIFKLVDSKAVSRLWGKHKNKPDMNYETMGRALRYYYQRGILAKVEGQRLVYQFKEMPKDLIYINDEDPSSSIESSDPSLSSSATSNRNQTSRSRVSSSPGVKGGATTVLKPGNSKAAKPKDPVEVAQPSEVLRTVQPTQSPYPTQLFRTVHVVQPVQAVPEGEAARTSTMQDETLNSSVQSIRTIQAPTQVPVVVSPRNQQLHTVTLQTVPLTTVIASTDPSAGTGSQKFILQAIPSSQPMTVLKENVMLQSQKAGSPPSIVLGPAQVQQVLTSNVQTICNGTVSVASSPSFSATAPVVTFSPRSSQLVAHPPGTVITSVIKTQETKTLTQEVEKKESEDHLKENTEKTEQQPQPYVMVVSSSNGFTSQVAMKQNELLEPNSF
Method in brief: as §1

EHF = molecular target: T4, EHF (Homo sapiens, UniProt Q9NZC4 1-300)
T4 sequence: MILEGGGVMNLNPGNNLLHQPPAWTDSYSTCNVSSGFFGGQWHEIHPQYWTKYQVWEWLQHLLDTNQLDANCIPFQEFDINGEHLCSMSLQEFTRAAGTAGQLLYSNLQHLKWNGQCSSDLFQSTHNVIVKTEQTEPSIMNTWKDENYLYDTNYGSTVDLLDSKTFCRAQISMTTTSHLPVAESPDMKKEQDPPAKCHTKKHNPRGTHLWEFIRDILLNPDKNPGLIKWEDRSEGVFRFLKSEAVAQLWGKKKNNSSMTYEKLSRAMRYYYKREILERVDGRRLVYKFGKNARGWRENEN
Method in brief: as §1

SPIB = SPIB (Homo sapiens, UniProt Q01892 1-262)
Sequence of SPIB (Q01892 whole entry): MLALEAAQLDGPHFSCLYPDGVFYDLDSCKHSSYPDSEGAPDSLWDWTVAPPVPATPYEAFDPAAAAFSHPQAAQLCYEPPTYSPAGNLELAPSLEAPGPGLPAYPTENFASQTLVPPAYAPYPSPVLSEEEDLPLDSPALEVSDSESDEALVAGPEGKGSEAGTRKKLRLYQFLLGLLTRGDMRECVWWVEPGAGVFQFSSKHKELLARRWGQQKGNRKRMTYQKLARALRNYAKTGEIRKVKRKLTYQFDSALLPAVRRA
Method in brief: as §1

ETV5 = ETV5 (Homo sapiens, UniProt P41161 1-510)
Sequence of ETV5 (P41161 whole entry): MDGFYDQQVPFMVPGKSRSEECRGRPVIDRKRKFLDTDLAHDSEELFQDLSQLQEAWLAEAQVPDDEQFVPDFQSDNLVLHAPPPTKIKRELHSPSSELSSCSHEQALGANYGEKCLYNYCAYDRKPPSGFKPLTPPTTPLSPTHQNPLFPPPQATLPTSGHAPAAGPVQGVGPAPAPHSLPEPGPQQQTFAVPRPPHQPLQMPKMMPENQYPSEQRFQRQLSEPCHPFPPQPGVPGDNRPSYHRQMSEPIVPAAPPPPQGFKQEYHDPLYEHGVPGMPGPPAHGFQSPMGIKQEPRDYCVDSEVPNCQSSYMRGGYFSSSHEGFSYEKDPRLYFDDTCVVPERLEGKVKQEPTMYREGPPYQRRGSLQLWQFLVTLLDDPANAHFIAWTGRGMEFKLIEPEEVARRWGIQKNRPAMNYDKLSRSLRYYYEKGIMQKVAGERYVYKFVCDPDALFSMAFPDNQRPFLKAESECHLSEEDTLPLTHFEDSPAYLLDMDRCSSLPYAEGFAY
Method in brief: as §1

SPIC = molecular target: T5, SPIC (Homo sapiens, UniProt Q8N5J4 1-248)
T5 sequence: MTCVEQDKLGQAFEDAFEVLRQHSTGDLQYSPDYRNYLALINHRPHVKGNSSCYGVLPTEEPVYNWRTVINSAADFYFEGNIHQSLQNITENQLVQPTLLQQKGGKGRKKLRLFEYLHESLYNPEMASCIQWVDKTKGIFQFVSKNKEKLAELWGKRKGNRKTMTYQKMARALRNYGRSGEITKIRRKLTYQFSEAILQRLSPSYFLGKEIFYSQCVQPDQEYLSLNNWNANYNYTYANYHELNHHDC
Method in brief: as §1

ELF4 = ELF4 (Homo sapiens, UniProt Q99607 1-663)
Sequence of ELF4 (Q99607 whole entry): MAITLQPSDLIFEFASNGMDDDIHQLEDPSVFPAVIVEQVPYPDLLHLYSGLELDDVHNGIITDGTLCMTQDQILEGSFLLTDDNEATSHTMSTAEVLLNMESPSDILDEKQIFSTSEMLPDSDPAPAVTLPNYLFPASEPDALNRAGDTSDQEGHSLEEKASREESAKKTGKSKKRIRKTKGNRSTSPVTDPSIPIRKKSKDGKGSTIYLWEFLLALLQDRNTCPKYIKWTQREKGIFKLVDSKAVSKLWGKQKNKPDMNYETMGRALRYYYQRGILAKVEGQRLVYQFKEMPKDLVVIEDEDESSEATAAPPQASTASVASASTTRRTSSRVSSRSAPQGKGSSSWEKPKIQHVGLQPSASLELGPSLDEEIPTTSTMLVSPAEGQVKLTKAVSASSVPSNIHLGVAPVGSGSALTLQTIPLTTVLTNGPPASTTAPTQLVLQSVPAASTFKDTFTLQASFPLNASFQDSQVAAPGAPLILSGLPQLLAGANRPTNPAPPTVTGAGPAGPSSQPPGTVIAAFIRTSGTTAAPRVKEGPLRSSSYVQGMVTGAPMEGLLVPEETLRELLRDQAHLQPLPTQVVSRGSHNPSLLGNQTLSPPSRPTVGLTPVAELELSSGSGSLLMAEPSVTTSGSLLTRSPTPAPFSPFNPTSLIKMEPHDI
Method in brief: as §1

ELK4 = molecular target: T6, ELK4 (Homo sapiens, UniProt P28324-2 1-405)
T6 sequence: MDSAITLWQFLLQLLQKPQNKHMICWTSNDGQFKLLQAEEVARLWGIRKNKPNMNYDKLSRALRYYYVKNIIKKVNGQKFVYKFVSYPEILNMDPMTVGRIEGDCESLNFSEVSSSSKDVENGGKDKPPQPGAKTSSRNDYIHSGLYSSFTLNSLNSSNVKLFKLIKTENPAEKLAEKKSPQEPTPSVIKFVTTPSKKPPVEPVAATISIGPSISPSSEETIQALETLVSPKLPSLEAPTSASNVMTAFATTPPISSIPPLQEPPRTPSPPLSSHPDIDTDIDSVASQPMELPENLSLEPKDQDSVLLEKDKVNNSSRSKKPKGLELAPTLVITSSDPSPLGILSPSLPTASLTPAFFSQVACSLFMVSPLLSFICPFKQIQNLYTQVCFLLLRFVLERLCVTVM
Method in brief: as §1

ELF3 = molecular target: T7, ELF3 (Homo sapiens, UniProt P78545 1-371)
T7 sequence: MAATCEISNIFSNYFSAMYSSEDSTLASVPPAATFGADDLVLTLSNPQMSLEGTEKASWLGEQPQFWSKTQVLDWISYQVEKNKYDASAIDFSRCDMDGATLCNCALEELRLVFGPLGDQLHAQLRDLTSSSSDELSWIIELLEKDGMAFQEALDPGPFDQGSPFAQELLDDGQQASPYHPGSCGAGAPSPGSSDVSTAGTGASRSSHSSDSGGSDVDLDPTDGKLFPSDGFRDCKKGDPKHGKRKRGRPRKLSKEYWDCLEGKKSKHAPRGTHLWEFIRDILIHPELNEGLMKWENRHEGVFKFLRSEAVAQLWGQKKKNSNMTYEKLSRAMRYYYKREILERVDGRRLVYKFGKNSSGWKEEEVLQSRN
Method in brief: as §1

ETV1 = ETV1 (Homo sapiens, UniProt P50549 1-477)
Sequence of ETV1 (P50549 whole entry): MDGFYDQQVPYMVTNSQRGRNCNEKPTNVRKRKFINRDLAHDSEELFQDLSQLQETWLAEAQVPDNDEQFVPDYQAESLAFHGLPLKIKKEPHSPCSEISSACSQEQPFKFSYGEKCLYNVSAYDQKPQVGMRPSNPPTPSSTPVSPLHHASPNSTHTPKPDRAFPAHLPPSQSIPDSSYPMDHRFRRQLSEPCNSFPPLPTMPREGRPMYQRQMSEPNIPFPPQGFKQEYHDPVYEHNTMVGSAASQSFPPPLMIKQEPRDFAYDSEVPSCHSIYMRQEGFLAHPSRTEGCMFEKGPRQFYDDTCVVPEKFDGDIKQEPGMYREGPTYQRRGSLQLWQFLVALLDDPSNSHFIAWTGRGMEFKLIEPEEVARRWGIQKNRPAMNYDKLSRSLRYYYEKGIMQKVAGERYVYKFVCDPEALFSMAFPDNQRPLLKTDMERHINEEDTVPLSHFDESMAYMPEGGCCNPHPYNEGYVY
Method in brief: as §1

ETV3L = molecular target: T8, ETV3L (Homo sapiens, UniProt Q6ZN32 1-361)
T8 sequence: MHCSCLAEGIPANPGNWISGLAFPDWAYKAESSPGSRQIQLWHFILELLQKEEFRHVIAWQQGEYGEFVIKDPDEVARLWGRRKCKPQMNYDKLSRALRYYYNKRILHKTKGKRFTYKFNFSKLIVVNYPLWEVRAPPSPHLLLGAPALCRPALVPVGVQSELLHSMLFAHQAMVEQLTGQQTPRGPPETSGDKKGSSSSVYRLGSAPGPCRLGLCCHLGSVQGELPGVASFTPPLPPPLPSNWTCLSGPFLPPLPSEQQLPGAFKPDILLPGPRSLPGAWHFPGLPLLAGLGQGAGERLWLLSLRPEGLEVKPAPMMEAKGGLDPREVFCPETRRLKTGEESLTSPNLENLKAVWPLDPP
Method in brief: as §1

ETS2 = molecular target: T9, ETS2 (Homo sapiens, UniProt P15036 1-469)
T9 sequence: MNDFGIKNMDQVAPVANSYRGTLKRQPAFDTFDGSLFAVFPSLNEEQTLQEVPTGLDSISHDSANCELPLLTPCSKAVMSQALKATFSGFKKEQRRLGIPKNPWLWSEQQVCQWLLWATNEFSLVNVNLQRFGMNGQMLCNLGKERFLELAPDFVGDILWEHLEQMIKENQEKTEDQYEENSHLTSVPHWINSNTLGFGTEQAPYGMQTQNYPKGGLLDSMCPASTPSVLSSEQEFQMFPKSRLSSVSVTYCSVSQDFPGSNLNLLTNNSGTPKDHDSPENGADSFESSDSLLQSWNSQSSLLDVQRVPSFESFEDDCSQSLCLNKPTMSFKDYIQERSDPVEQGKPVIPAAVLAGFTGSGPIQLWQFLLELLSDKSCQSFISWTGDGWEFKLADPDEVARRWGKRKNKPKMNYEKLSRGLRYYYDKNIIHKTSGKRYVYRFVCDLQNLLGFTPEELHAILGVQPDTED
Method in brief: as §1

SPDEF = molecular target: T10, SPDEF (Homo sapiens, UniProt O95238 1-335)
T10 sequence: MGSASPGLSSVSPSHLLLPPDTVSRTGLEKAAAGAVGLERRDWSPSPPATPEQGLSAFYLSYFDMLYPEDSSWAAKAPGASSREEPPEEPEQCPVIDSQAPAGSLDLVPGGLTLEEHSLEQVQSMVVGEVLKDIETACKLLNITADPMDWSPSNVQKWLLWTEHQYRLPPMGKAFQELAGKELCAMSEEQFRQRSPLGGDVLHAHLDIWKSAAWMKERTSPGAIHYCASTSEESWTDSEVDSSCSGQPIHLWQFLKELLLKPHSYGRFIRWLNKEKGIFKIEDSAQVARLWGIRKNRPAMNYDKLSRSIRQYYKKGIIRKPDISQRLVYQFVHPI
Method in brief: as §1

ETV7 = molecular target: T11, ETV7 (Homo sapiens, UniProt Q9Y603 1-341)
T11 sequence: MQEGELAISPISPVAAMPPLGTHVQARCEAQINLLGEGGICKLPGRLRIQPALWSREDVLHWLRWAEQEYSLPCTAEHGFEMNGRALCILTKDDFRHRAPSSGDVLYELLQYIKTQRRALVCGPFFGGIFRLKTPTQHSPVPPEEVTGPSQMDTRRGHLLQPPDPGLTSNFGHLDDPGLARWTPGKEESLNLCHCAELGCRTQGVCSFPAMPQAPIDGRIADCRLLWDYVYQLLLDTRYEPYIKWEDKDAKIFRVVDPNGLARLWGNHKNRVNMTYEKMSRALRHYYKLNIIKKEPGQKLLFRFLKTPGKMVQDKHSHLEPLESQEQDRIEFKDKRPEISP
Method in brief: as §1

ETV6 = ETV6 (Homo sapiens, UniProt P41212 1-452)
Sequence of ETV6 (P41212 whole entry): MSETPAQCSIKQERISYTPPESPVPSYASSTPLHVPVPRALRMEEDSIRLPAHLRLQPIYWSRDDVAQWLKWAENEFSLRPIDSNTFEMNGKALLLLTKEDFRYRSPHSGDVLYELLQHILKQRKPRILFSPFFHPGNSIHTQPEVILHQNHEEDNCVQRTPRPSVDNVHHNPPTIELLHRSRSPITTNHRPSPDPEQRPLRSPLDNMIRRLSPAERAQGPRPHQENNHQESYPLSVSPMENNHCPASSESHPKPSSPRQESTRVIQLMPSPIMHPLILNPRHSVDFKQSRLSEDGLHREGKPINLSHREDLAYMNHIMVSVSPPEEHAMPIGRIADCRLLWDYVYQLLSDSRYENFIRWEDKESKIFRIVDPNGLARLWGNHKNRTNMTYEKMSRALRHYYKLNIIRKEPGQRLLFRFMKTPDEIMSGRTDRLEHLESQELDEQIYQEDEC
Method in brief: as §1

ETV3 = molecular target: T12, ETV3 (Homo sapiens, UniProt P41162-2 1-143)
T12 sequence: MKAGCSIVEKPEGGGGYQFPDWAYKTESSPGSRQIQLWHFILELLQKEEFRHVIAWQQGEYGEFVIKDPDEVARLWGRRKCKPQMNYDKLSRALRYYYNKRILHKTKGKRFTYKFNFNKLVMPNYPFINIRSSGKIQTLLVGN
Method in brief: as §1

Sequence: GCAGCT
- binding signal (ELK1): 1.04 fold enrichment (6-mer frequency, TF over GST control)
- binding signal (GABPA): 1.07 fold enrichment (6-mer frequency, TF over GST control)
- binding signal (ERG): 1.02 fold enrichment (6-mer frequency, TF over GST control)
- binding signal (ELF1): 1.06 fold enrichment (6-mer frequency, TF over GST control)
- binding signal (EHF): 1.03 fold enrichment (6-mer frequency, TF over GST control)
- binding signal (SPIB): 1.01 fold enrichment (6-mer frequency, TF over GST control)
- binding signal (ETV5): 1.08 fold enrichment (6-mer frequency, TF over GST control)
- binding signal (SPIC): 1.14 fold enrichment (6-mer frequency, TF over GST control)
- binding signal (ELF4): 1.06 fold enrichment (6-mer frequency, TF over GST control)
- binding signal (ELK4): 1.08 fold enrichment (6-mer frequency, TF over GST control)
- binding signal (ELF3): 1.07 fold enrichment (6-mer frequency, TF over GST control)
- binding signal (ETV1): 1.13 fold enrichment (6-mer frequency, TF over GST control)
- binding signal (ETV3L): 1.08 fold enrichment (6-mer frequency, TF over GST control)
- binding signal (ETS2): 1.08 fold enrichment (6-mer frequency, TF over GST control)
- binding signal (SPDEF): 1.06 fold enrichment (6-mer frequency, TF over GST control)
- binding signal (ETV7): 1.11 fold enrichment (6-mer frequency, TF over GST control)
- binding signal (ETV6): 1.06 fold enrichment (6-mer frequency, TF over GST control)

Sequence: TGGAAG
- binding signal (ERG): 1.05 fold enrichment (6-mer frequency, TF over GST control)
- binding signal (SPIB): 1.11 fold enrichment (6-mer frequency, TF over GST control)
- binding signal (ETV5): 1.03 fold enrichment (6-mer frequency, TF over GST control)
- binding signal (ELK4): 1.06 fold enrichment (6-mer frequency, TF over GST control)
- binding signal (ETV1): 1.02 fold enrichment (6-mer frequency, TF over GST control)
- binding signal (ETS2): 1.01 fold enrichment (6-mer frequency, TF over GST control)
- binding signal (ETV7): 1.13 fold enrichment (6-mer frequency, TF over GST control)
- binding signal (ETV3): 1.07 fold enrichment (6-mer frequency, TF over GST control)
- binding signal (ETV6): 1.19 fold enrichment (6-mer frequency, TF over GST control)
